DNA FID counter: compounds displacing fluorescent DNA intercalator, primary screen, artefact control for HCV NS3 helicase inhibitor project, biochemical, FID fluorescence. DNA fluorescent intercalator displacement. inhibition, % at 7.9 µM. 290,000 tested, 0.17% active. AID 1845, 2009; in the data active means inhibition above about 37%;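 further: 0% = vehicle and 100% = reference compound; higher means more ethidium bromide displaced from hairpin DNA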
NRP1-CendR mod: modulators of CendR peptide binding to NRP-1, primary screen, biochemical, fluorescence polarization, uHTS. inhibition, % at 25 µM. 360,000 tested, 0.85% active. FAM-RPARPAR peptide binding to NRP-1;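 active means inhibition or corrected inhibition above about 18%, plus a signal ratio from 0.5 to 1.5, limit read from the data, passing the limit was not always enough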
RAD52 anneal inh: RAD52 DNA annealing inhibitors, primary screen, biochemical, FRET, single point, set 2; recombinant RAD52 DNA annealing, FRET fluorescence; DNA repair protein RAD52 homolog (Homo sapiens), P43351; 360,000 tested, 0.46% active; inhibition, % at 18.7 µM; AID 651710, 2012;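 active means every replicate showing at least 50% inhibition; inconclusive means mean inhibition at least 50% but not in every replicate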
RAD54 inh: inhibitors of human RAD54 branch migration, primary screen, biochemical, fluorescence, single point | DNA repair and recombination protein RAD54-like (Homo sapiens), Q92698 | RAD54 Holliday junction branch migration, FAM/BHQ fluorescence | inhibition, % at 10.4 µM | 360,000 tested, 0.14% active | AID 602329, 2012;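 active means mean normalized replicate activity at least 40 and at least half of replicates scoring 40 or more; inconclusive means only one of the two criteria met; inactive means mean below 40 and under half of replicates reaching 40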;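 further: 0% = median of neutral control wells and 100% = median of positive control wells; inhibitors cause a drop in the FAM fluorescence signal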
Target sequence (Q92698 whole entry, looked up): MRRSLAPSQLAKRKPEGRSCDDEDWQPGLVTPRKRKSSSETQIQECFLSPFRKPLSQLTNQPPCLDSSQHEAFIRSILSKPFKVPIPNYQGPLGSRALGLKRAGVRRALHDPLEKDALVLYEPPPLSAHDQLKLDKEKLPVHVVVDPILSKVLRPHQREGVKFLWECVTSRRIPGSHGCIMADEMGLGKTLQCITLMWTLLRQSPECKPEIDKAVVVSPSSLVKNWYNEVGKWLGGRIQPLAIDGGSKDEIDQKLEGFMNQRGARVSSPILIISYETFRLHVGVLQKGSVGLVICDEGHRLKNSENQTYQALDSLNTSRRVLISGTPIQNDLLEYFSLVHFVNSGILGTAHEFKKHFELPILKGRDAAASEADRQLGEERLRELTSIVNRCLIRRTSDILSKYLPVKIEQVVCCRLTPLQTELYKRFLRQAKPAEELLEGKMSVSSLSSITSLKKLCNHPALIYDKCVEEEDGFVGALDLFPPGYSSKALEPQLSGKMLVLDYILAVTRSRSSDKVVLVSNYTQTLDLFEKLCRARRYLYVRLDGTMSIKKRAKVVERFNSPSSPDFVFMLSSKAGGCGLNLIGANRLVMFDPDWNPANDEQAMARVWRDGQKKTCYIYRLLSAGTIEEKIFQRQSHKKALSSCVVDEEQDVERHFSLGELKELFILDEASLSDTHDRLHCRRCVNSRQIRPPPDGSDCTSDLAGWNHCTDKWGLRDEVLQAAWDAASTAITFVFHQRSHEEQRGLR
miR-122 sensor: miR-122 Renilla sensor signal increase in Huh7, primary screen, miR-122 inhibitor project, cell-based, single point, plate reader. Huh7 miR-122 Renilla luciferase sensor, 48 h; neutral wells = 0, positive control = 100. activation (reporter increase), % at 12.5 µM. 340,000 tested, 0.3% active. AID 602342, 2012;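 active means mean replicate activation score at least 90 and every replicate individually at or above 90; inconclusive means only one of the two criteria met; inactive means neither criterion met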;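 further: higher luciferase means less miR-122 activity so hits act as miR-122 inhibitors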
N-glyco inh: increase of ERlucT glycosylation luciferase signal, primary screen, N-linked glycosylation inhibitor project, D54 ERlucT cells, luminescence, set 2 | D54 ERlucT glycosylation luciferase reporter, 24 h; percent of 100 nM tunicamycin response | reporter increase, % at 12.5 µM | 360,000 tested, 0.23% active;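 active means mean luciferase reporter signal, scaled so untreated is 0 and the glycosylation-blocking control 100, at or above a set limit in every replicate; inconclusive means mean reaches the limit but not every replicate does; inactive means mean below the limit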;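 further: luciferase carries N-glycosylation sites so blocking glycosylation raises the light; 0% = median of neutral control wells and 100% = median of 100 nM tunicamycin wells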
DNA binder FP: DNA-binding compounds via dye displacement, dose response, artefact control for RAD52 inhibitor project, biochemical, fluorescence polarization, cherry-pick. shares compounds with RAD52 anneal inh. Salmon sperm DNA/acridine orange FP displacement. AC50, µM. 1,000 tested, 8% active;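 active means fitted half-maximal concentration for signal loss at or below twice the highest dose tested, in every separate run, actives reach about 64 µM in these data; inconclusive means runs disagree, or flat partial signal loss, or poor fit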
* = called active by the depositor; i = inactive; ? = inconclusive; · = no result given; ! = a repeat was not active; [ ] = dose if it differs, or a comment. An excerpt weighted towards active compounds, which were near 1.5% of everything screened.

SMILES	DNA FID counter	NRP1-CendR mod	RAD52 anneal inh	RAD54 inh	miR-122 sensor	N-glyco inh	DNA binder FP
COc1ccc(C(N)=S)c(OC)c1	-2	8	74*	·	·	2	i
COc1ccc2sc(N(CCCN(C)C)C(=O)c3ccc(S(=O)(=O)N4CCCc5ccccc54)cc3)nc2c1	·	-26	77*	2	·	-8	i
CCCCCCCCCCCCCCCC(O)C[N+](C)(C)CCO (configuration not stated)	·	-6	80*	·	·	-10	35µM*
CC(C)NC(=O)Nc1ccc2c(c1)C(=O)N([C@@H](C)CO)C[C@H](C)[C@H](CN(C)C(=O)CCC(F)(F)F)OCCCC[C@H](C)O2	·	·	16	3	5[16.7 µM]	·	·
CCCNC(=O)N1CC(=O)N2[C@H](C1)[C@H](c1ccc(-c3cccc(C)c3)cc1)[C@@H]2CO	·	·	6	·	·	·	·
Cc1c(CCOC(=O)c2ccc(Cl)cc2Cl)sc[n+]1CC(=O)c1ccc(Br)cc1	·	-4	37	30	·	-2	i
CO[C@H]1CN(C)C(=O)c2cc(NC(=O)C3CCOCC3)ccc2OC[C@@H](C)N(C(=O)c2ccccc2)C[C@@H]1C	·	·	·	·	-7[16.7 µM]	·	·
CN/C(=C/[N+](=O)[O-])NCCSCc1ccc(CN(C)C)o1	0	-8	55*	3	-3	2	i
Cc1cc(N2CCC(N(C)C3CCCC3)CC2)nc2cc(O)ccc12	24	-8	103*	45	-3	-2	i
O=C(NC1CCCCC1)N1CC2(C1)[C@H](c1ccccc1)[C@@H](CO)N2CC1CC1	·	·	-8	·	·	·	·
CC(=O)C1CCC2C3CC=C4CC(SC(=N)N)CCC4(C)C3CCC12C (configuration not stated)	·	8	51*	·	·	4	i
CCCNC(=O)C[C@@H]1CC[C@@H]2[C@H](COC[C@@H](O)CN2C(=O)Nc2cccc(Cl)c2)O1	·	·	0	-5	4[16.7 µM]	·	·
COc1ccc(C)cc1Nc1n[n+](-c2ccccc2)c(-c2c(OC)ccc3ccccc23)s1	·	7	102*	2	·	1	i
CN1CCN(C(=O)C[C@H]2CC[C@H]3[C@@H](COC[C@H](O)CN3Cc3ccc4c(c3)OCO4)O2)CC1	·	·	10	-1	-6[16.7 µM]	·	·
O=C1CCc2cc(NS(=O)(=O)c3ccccc3)cc3c2N1CCC3	·	18	-8	·	63	0	·
CN1CCN(CCCNC(=O)c2ccc(/C=C3\Sc4ccccc4N(Cc4ccc(F)cc4)C3=O)cc2)CC1	31	10	92*	7	-10	-8	i
COc1ccc(C(=O)OCCc2sc[n+](CC(=O)c3ccccc3)c2C)cc1	8	6	73*	17	0	0	i
CCN(CC)CCCNc1nc2ccccc2c2nc(-c3ccncc3)nn12	29	-4	-80	109*	-14	119*	46µM*
C[C@H](CO)N1C[C@H](C)[C@@H](CN(C)C(=O)C2CC2)Oc2cc(-c3cncnc3)ccc2S1(=O)=O	·	·	·	·	-8[16.7 µM]	·	·
O=C(O)c1cc(NCc2cccs2)ccc1N1CCOCC1	0	-6	·	6	-14	-1	·
CCN1CCN(Cc2ccc(NC(=O)c3cc(NC(=O)c4cc5cccc(OC)c5o4)cc(OC)c3)cc2C(F)(F)F)CC1	·	0	94*!	-1	-31	-21	i
Cc1cccc2sc(N(CCCN(C)C)C(=O)c3sc4ccccc4c3Cl)nc12	4	0	·	4	-5	-6	·
O=C(/C=C/c1cccs1)Nc1ccc(N2CCOCC2)c(S(=O)(=O)Nc2ccccc2Cl)c1	-12	-10	·	4	74	-13	·
CC(C)N1CCc2c(sc(NC(=O)c3nc4ccccc4s3)c2C(N)=O)C1	8	-92	68*	·	·	-7	i
COc1ccc(NC(=O)N(C)C[C@@H]2OCCCC[C@@H](C)Oc3ccc(NC(=O)Nc4ccc(F)cc4)cc3C(=O)N([C@H](C)CO)C[C@H]2C)cc1	·	·	9	5	-5[16.7 µM]	·	·

Compound activity from PubChem BioAssay.
